The supplement of paper PMC11732987, “Enantioselective OTUD7B fragment discovery through chemoproteomics screening and high-throughput optimisation” (Communications Chemistry, 2025)

Assays:
Experiment in all cases: log2 ratio of Biotin-Ahx-Ub-VS probe labelling (fragment/DMSO); higher = less target engagement (more negative = stronger competition), active = hit call of the paper (q ≤ 0.05, log2 ratio ≤ -1)
Details in all cases: compound concentration: 200 uM; treatment time: 3 h
USP19 = target: T1, USP19 (UniProt O94966)
T1 sequence (whole entry): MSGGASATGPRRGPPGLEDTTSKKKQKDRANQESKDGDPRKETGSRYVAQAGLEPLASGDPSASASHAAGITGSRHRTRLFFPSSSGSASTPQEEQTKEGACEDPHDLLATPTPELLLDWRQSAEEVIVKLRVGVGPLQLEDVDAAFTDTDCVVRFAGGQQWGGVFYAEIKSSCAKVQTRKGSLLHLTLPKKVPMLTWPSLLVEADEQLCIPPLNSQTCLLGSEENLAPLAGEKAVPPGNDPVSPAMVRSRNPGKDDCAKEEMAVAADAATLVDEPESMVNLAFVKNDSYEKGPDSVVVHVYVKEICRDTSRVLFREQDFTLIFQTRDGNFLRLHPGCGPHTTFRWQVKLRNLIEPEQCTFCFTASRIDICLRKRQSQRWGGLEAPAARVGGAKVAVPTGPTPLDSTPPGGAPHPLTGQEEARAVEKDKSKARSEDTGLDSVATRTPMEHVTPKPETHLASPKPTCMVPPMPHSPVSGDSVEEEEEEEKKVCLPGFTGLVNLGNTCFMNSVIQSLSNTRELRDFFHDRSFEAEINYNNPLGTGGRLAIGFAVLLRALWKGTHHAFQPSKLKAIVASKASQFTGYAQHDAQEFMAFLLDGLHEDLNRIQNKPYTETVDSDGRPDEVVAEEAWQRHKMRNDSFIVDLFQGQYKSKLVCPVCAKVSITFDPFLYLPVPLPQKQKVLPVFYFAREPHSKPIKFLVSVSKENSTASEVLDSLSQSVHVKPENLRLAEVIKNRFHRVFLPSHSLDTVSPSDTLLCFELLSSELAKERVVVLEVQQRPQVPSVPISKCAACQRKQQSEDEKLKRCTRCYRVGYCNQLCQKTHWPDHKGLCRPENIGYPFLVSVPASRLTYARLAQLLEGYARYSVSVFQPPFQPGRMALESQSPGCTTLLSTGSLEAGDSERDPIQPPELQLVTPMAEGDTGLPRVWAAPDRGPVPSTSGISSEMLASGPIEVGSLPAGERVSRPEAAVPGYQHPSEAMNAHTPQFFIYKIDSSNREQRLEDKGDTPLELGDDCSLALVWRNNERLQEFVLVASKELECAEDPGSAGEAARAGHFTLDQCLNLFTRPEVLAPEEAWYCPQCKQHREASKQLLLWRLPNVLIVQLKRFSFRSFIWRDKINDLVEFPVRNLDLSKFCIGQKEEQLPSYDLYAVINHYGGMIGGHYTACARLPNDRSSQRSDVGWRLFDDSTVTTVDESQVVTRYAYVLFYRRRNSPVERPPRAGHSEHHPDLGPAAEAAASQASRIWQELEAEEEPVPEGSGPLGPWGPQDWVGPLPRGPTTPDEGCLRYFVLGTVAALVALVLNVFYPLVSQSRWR
Summary of the method: (§1)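 The table lists average log2 ratios of fragment over vehicle, from an unpaired t-test on global-median-normalised Spectronaut label-free quantities. Proteins with ≥2 unique peptides were used. Samples were HEK293T lysate (495 µg) treated in triplicate with fragment at 200 µM or vehicle for 3 h, then with Biotin-Ahx-Ub-VS (0.5 µM final) for 1 h, with labelled DUBs NeutrAvidin-enriched and run by diaPASEF LC-MS/MS.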

USP22 = target: T2, USP22 (UniProt Q9UPT9)
T2 sequence (whole entry): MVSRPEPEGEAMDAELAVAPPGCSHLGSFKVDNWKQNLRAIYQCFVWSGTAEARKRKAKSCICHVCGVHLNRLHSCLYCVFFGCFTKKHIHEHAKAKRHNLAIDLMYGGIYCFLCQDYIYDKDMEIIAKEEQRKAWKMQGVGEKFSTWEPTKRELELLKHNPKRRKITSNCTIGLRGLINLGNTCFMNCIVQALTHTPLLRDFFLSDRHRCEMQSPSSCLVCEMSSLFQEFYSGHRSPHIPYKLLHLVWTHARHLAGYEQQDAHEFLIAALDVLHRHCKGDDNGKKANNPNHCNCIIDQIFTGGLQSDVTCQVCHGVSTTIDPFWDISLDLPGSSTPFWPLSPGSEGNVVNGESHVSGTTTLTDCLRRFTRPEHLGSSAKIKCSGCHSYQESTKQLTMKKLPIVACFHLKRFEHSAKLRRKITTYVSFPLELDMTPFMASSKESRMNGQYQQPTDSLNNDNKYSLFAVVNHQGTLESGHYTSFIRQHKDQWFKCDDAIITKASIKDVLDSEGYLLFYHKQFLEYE
Summary of the method: as §1

USP24 = USP24 (UniProt Q9UPU5)
Summary of the method: as §1

USP25 = target: T3, USP25 (UniProt Q9UHP3)
T3 sequence (whole entry): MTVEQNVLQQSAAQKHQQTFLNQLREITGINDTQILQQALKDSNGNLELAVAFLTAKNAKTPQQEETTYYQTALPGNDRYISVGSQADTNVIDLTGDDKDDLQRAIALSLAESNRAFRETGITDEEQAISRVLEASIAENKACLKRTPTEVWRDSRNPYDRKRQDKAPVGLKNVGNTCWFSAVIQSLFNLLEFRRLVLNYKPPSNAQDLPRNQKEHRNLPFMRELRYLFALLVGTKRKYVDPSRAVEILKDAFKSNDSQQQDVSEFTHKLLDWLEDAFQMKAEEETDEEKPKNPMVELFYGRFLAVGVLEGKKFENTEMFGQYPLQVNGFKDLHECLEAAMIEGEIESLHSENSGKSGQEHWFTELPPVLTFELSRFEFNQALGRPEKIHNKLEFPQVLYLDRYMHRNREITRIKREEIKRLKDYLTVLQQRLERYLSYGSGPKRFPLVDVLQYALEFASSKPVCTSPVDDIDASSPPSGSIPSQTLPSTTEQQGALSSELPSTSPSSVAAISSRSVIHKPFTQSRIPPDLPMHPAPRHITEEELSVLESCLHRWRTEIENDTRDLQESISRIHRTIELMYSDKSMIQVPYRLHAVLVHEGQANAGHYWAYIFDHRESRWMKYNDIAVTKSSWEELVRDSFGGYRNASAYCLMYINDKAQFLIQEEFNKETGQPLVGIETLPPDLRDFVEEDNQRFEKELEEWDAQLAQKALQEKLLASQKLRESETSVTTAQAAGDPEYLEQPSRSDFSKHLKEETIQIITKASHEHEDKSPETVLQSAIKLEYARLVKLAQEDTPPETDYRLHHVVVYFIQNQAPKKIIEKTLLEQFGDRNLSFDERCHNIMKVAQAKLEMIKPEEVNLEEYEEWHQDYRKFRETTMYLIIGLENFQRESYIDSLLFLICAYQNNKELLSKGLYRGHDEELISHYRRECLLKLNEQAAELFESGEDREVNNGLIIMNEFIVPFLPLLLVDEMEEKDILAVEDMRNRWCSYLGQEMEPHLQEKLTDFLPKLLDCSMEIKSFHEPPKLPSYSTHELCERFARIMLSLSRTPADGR
Summary of the method: as §1

USP28 = target: T4, USP28 (UniProt Q96RU2)
T4 sequence (whole entry): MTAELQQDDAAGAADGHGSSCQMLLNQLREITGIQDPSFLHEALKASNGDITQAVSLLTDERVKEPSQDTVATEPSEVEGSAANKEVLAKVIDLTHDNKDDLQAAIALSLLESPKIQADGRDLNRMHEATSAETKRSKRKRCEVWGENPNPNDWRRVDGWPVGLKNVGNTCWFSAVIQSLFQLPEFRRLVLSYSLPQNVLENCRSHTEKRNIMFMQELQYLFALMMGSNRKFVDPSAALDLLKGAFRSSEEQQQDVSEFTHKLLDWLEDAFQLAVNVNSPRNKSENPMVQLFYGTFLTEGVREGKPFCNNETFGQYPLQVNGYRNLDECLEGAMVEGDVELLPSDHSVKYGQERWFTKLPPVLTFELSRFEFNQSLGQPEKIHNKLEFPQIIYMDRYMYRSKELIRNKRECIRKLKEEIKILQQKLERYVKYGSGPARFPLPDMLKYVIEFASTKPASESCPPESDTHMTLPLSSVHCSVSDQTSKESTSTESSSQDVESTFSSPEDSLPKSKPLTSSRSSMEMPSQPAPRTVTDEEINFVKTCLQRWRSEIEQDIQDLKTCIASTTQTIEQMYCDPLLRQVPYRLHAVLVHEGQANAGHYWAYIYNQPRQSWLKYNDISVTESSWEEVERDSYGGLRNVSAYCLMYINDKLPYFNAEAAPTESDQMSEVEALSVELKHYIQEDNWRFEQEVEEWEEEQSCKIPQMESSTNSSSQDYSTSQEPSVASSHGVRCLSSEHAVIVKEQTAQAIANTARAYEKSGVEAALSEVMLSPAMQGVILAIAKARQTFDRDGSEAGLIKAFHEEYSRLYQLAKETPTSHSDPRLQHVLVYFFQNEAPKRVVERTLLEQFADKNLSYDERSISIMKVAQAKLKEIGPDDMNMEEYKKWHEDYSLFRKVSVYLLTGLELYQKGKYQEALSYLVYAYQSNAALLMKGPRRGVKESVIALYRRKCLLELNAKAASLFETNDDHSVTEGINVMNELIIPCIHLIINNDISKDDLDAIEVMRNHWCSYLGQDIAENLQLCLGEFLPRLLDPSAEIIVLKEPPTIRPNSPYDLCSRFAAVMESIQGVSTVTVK
Summary of the method: as §1

Measured: log2 ratio of Biotin-Ahx-Ub-VS probe labelling

Sequence of USP24 (Q9UPU5 whole entry): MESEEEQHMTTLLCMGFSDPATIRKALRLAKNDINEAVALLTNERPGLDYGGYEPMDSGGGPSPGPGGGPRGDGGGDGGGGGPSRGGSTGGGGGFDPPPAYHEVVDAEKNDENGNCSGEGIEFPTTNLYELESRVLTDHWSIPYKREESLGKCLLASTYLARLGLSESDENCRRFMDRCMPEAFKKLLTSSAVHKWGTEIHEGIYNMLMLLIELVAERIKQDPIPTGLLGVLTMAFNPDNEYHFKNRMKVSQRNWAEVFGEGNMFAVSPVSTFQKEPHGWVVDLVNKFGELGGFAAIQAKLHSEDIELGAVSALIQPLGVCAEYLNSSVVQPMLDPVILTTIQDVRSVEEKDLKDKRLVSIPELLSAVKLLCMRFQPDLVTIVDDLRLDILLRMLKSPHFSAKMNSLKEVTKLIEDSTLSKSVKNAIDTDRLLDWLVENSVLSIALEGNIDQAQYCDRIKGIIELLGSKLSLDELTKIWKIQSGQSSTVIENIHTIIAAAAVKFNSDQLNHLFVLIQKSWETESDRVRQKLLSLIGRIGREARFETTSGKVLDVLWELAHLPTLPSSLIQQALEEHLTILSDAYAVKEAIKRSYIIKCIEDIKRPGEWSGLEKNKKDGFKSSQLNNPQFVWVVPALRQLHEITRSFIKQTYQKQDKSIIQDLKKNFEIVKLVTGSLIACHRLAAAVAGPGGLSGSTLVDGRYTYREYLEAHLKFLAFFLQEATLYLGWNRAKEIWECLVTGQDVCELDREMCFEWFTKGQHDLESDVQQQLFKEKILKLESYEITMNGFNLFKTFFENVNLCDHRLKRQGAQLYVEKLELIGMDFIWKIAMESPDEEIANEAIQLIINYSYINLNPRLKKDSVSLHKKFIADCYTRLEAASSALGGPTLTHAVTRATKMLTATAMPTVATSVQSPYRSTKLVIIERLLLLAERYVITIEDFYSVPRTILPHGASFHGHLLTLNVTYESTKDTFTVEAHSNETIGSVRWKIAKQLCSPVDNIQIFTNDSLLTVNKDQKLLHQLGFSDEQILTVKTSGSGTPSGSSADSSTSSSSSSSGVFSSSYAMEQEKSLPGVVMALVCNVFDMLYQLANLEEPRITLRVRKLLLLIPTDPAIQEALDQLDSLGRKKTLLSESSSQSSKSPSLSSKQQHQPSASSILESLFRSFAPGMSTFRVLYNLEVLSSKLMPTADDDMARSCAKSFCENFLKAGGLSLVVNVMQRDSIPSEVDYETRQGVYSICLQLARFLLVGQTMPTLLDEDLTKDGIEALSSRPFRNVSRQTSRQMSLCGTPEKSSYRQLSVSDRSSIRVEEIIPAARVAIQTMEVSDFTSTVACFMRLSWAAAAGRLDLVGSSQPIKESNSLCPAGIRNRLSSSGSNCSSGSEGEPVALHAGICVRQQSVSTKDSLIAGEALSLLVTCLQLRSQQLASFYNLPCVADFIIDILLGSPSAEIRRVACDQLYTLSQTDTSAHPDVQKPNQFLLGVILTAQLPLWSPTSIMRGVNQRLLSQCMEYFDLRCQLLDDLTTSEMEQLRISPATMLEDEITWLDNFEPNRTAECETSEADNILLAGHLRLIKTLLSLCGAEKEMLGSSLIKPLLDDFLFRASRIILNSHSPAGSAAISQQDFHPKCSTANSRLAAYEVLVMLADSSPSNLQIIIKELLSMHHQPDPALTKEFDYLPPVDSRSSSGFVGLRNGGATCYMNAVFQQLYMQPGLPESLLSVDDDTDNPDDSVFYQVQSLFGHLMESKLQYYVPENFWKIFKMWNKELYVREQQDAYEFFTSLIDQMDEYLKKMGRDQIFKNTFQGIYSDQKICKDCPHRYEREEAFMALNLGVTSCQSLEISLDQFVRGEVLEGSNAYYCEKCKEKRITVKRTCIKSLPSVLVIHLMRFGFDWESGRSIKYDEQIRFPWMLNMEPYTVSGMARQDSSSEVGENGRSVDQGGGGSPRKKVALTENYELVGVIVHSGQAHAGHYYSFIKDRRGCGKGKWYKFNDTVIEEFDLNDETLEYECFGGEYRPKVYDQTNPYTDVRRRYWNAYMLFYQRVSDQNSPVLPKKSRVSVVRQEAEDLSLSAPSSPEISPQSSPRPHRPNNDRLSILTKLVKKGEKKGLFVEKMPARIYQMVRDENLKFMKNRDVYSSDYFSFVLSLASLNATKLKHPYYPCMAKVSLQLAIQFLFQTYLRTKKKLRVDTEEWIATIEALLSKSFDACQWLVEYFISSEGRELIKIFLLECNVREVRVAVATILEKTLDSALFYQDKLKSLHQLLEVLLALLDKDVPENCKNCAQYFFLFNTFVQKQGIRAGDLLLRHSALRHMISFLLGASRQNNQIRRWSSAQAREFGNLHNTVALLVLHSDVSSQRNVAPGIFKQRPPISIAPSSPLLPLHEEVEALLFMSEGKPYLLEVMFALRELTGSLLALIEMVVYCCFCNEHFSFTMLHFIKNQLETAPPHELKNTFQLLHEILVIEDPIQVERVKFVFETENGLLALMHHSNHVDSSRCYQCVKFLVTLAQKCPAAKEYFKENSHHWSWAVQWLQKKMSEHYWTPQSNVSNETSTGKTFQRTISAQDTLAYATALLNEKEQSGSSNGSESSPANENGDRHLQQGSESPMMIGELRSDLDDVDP

C/C(=C\CNC(=O)CCl)c1cnn(C)c1.Cl
inactive: USP19 -0.404 | USP22 0.026 | USP24 -0.203 | USP25 -0.578 | USP28 -0.395
